Data reported in PubChem BioAssay (EPA / NIEHS).
Active and inactive are the calls of the source. How the source made its calls: active means hit-call score of the fitted dose curve at least 0.9, where 1 is the maximum; inactive means score below 0.9.

Assay: ATG_SREBP_CIS: Attagene CIS-FACTORIAL HepG2 Assay for human Sterol Regulatory Element Binding (SREBP) (AID 2282962)
Details: HepG2 Attagene cis-factorial SREBP reporter, mRNA; actives raise or lower the signal
Procedure: ATG_CIS is a cell-based, multiplexed-readout assay that uses HepG2, a human liver cell line, with measurements taken at 24 hours after chemical dosing in a 24-well plate.ATG_SREBP_CIS is one of 52 assay component(s) measured or calculated from the ATG_CIS assay. It is designed to make measurements of mRNA induction, a form of inducible reporter, as detected with fluorescence intensity signals by Reverse transcription polymerase chain reaction (RT-PCR) and Capillary electrophoresis technology.Data from the assay component ATG_SREBP_CIS was analyzed into 1 assay endpoint. This assay endpoint, ATG_SREBP_CIS, was analyzed with bidirectional fitting relative to DMSO as the negative control and baseline of activity. Using a type of inducible reporter, measures of mRNA for gain or loss-of-signal activity can be used to understand the reporter gene at the transcription factor-level as they relate to the gene SREBF1. Furthermore, this assay endpoint can be referred to as a primary readout, because this assay has produced multiple assay endpoints where this one serves a reporter gene function. To generalize the intended target to other relatable targets, this assay endpoint is annotated to the dna binding intended target family, where the subfamily is basic helix-loop-helix leucine zipper.
Human liver HepG2 cells are transiently transfected with multiple reporter transcription units (MRTUs) in 6-well plates using FuGene 6 reagent (Roche; 3 ml FuGene/1 mg DNA). The MRTU constructs are regulated by a cis-regulating element (promoter). […] A major difference between the CIS and TRANS system is that in CIS activities of endogenous TFs are measured, whereas the TRANS assay evaluates changes in activities of exogenous, chimeric NR-Gal4 proteins. […] At the end of 24 hour incubation, total RNA was isolated using TriZol reagent (Invitrogen). The isolated RNA is then reverse-transcribed using oligo(dT) primer and Mo-MLV reverse transcriptase (Invitrogen) with DNAse I (Ambion) treatment for 30 min. The one-tenth of the produced cDNA was amplified by PCR using Taq DNA polymerase (Invitrogen) and two reporter sequence-specific primers. The PCR products were fluorescently labeled by primer extension with 6-arboxyfluorescein (6-FAM) 5'-labeled reporter sequence-specific primer (2 min at 95 C, 20 s at 68 C and 10 min at 72 C) and these products were digested with 5U of HpaI (New England Biolabs) for 2h at 37 C. The fragments were purified using Qiaquick PCR columns (Qiagen), analyzed on an ABI 3130xL genetic analyzer (Applied Biosystems) with peak positions identified by using a set of X-rhodamine (ROX)-labeled MapMarker1000 molecular weight standards (BioVentures). The raw capillary electrophoresis data was processed using Attagraph software (Attagene).

Structure (SMILES)	AC50	outcome
O=c1[nH]cc(F)c(=O)[nH]1	18.3 µM (active)	–
CCCCN(CCCC)CCCC	–	inactive
CN1CCN(Cc2cc(-c3ccc4[nH]c(=O)oc4c3)co2)[C@@H](c2ccc(F)cc2)C1	33 µM (active)	–
O=[N+]([O-])C(CO)(CO)CO	–	inactive
CCc1c(C(=O)NN2CCCCC2)nn(-c2ccc(Cl)cc2Cl)c1-c1ccc(Br)cc1	0.719 µM (active)	–
Cc1ccc(Cl)cc1	–	inactive
COC(=O)c1ccc(O)cc1	–	inactive
Cc1cccc([N+](=O)[O-])c1C	–	inactive
CC1(C)NC(=O)NC1=O	–	inactive
Cc1cccc(C)c1O	–	inactive
CNC(=O)[C@H]1O[C@@H](n2cnc3c(NCc4cc(Cl)ccc4OCc4cc(C)no4)ncnc32)[C@H](O)[C@@H]1N	–	inactive
CCOc1ccc2c(c1)C(C)=CC(C)(C)N2	–	inactive
CC=Cc1ccc(O)c(OC)c1	–	inactive
Cc1ccc2ncccc2c1	–	inactive
Cc1c(C(=O)O)c(O)cc2c1C(=O)c1c(O)c([C@@H]3O[C@H](CO)[C@@H](O)[C@H](O)[C@H]3O)c(O)c(O)c1C2=O	–	inactive
Cc1oc(-c2ccccc2)nc1CCOc1cccc2c1ccn2CCC(=O)O	26.8 µM (active)	–
Cc1ccccc1Cl	–	inactive
COc1cc(/C=C/C(=O)CC(=O)/C=C/c2ccc(O)c(OC)c2)ccc1O	56.8 µM (active)	–
CC(=O)OC/C=C(\C)CCC=C(C)C	–	inactive
Cc1cc(=O)[nH]c(=S)[nH]1	–	inactive

Structure (SMILES)	AC50	outcome
CCCCC(CC)COC(=O)CC(C(=O)OCC(CC)CCCC)S(=O)(=O)O (stereo not given)	14.2 µM (active)	–
CCCCCCCCCCCC(=O)OC	59.6 µM (active)	–
OC[C@@H](O)[C@@H](O)[C@H](O)[C@H](O)CO	–	inactive
Nc1nc(N)c2nc(CNc3ccc(C(=O)N[C@@H](CCC(=O)O)C(=O)O)cc3)cnc2n1	–	inactive
FC(F)(F)C(F)(F)C(F)(F)C(F)(F)C(F)(F)C(F)(F)CCI	–	inactive
CC(=O)Oc1ccccc1C(=O)O	–	inactive
CCNc1cccc(C)c1	–	inactive
CCCCc1ccc2c(n1)[C@@H](c1ccc(OC)cc1C[C@H](C)C(=O)O)[C@H](C(=O)O)[C@H]2c1ccc2c(c1)OCO2	–	inactive
Cc1ccc(C(C)C)c(O)c1	–	inactive
CC1=C(/C=C/C(C)=C/C=C/C(C)=C/CO)C(C)(C)CCC1	–	inactive
COc1cccc2c1C(=O)c1c(O)c3c(c(O)c1C2=O)C[C@@](O)(C(=O)CO)C[C@@H]3O[C@H]1C[C@H](N)[C@H](O)[C@H](C)O1	0.909 µM (active)	–
COc1cc(S(=O)(=O)O)c(C)cc1N=Nc1c(O)ccc2cc(S(=O)(=O)O)ccc12	–	inactive
Oc1ccc2ccccc2c1N=Nc1ccccc1	–	inactive
CN1CCCC1=O	–	inactive
Clc1cc(Cl)c(Cl)cc1Cl	–	inactive
O=c1c(O)c(-c2ccc(O)c(O)c2)oc2cc(O)cc(O)c12	–	inactive
CCCCCCC(=O)OCC	–	inactive
CN[C@H]1CC[C@@H](c2ccc(Cl)c(Cl)c2)c2ccc(S(N)(=O)=O)cc21	3.7 µM (active)	–
Cc1nc(-c2ccc3c(c2)CCN(CCC2CCC(NC(=O)/C=C/c4ccc(F)cc4)CC2)CC3)no1 (stereo not given)	–	inactive
CCCCCCOCCO	–	inactive
